Activity calls are given as the source filed them. How the calls were made is not given here.
Test: compound effect on GFP reporter cells – imaging, dry powder samples, counter-screen for PrP inhibitor project, dose response (AID 588507)
Settings: max activity: measured here: maximum activity across titration, at 0.0195 µM

In the case of `COc1cc(SC)ccc1C(=O)Nc1nc2ccccc2[nH]1`, the max activity is reported as 451% and the outcome is reported as “inactive”.

— PubChem BioAssay AID588507 (Broad Institute, 2011)
